The list is not random: actives were taken first. Their share in the collection is about 3.3%.
PI5P4Ka inh – PI5P4K alpha (human) kinase inhibition. P48426. PI5P4Kalpha enzyme, ADP-Glo luminescence, 60 min; stronger effect = lower value. max response, %. 1.2% of 330,000 active. AID 652105; active = max response of -50% or lower; inconclusive = between -30% and -50%; inactive = -30% or higher; also: value at the top dose of about 77 µM
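Controls without substrate or without enzyme flank wells where PI5P4Kalpha converts substrate using 5 microM ATP (final). Incubation lasts 60 minutes at room temperature; ADP formed is read by ADP-Glo luminescence.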
PLK1 PBD block – blocks phosphopeptide binding to human PLK1 polo-box domain. P53350. Plk1 PBD binding of FITC phosphopeptide, fluorescence polarization. Potency, µM, usual class: inhibitors. 2.8% of 360,000 active. AID 720504; also: series mostly up to about 57 µM; nearly all actives have a fitted effect of over 65% in size
USP2a inh – USP2a (human) protease inhibition; O75604; Potency, µM (doses to about 38.3 µM), most hits filed as inhibitors; 0.01% of 330,000 active; AID 463254; USP2 core, Ub-CHOP2 coupled fluorogenic reporter, 485/531
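Cell-free coupled assay: 10nM USP2 core preincubated 30min RT with compound in Tris-HCl pH 8.0/CaCl2/CHAPS buffer, then 25nM Ub-CHOP2 and 25nM reporter substrate; fluorescence (Ex 485/Em 531) read after 60min RT, normalized to NEM inhibition, concentration-response curves fitted.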
WRN helicase inh – blocks human WRN helicase; 0.46% of 360,000 active; Potency, µM (titrated, usually from 114 µM), actives largely listed as inhibitors; WRN helicase unwinding, fluorescent forked duplex, kinetic; Q14191; also: nearly all actives have a fitted effect of over 55% in size
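WRN at 20 nM final preincubated with compound 15 min at room temperature; reaction started with 100 nM fluorophore/quencher forked duplex oligonucleotide and 2 mM ATP final. Unwinding followed kinetically by red fluorescence (ex 525, em 598 nm).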
USP1 inh – USP1/UAF1 (human) deubiquitinase inhibition. recombinant USP1/UAF1, Ub-Rhodamine cleavage fluorescence. Potency, µM (doses to about 57.1 µM), most hits filed as inhibitors. 0.23% of 390,000 active. AID 743255; also: nearly all actives have a fitted effect of over 60% in size
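Step one: compound is pinned into 1nM USP1/UAF1 in HEPES pH 7.8 buffer with TCEP. Step two: 15 min room-temperature incubation. Step three: Ub-Rho (150nM final) starts cleavage, tracked by fluorescence over six one-minute reads.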
Of the large screens only hits and unclear results are named; the others gave an inactive call. Unless noted, calls follow the shape of the dose curve; as a rule, active = well fitted curve in the direction sought with a large enough effect; inconclusive = small, poorly fitted or top-dose-only effect, or another doubt; inactive = no such curve, though single readings can be large; an effect the other way counts as inactive or inconclusive.

CC(=O)[C@@H]1[C@@H]2C(=O)N(c3ccccc3F)C(=O)[C@@H]2[C@H]2c3ccccc3C=NN12	WRN helicase inh inconclusive
O=C(/C=C/c1ccco1)N1CCC(Cc2ccccc2)CC1	PI5P4Ka inh -56.6, PLK1 PBD block inconclusive, WRN helicase inh inconclusive
Nn1c(C2COc3ccccc3O2)n[nH]c1=S (centres undefined)	PLK1 PBD block 16.8µM
CCC(NC(=O)c1cc(COc2c(F)cccc2F)on1)c1ccncc1 (centres undefined)	none
CCCC[n+]1c2ccccc2cc2ccccc21	PI5P4Ka inh inconclusive, PLK1 PBD block 0.53µM
Cc1ccc(CNC(=O)C2CCN(S(=O)(=O)c3cc(-c4noc(C)n4)ccc3C)CC2)cc1	none (no result: PI5P4Ka inh, PLK1 PBD block, USP2a inh, WRN helicase inh)
CC1=NN(c2ccc(C)cc2C)C(=O)C1C(c1cccc(O)c1)C1C(=O)N(c2ccc(C)cc2C)N=C1C (centres undefined)	PLK1 PBD block 26.7µM
COc1ccc(OCC(=O)NC(=S)NNC(=O)COc2ccc(Br)cc2Cl)cc1	PLK1 PBD block 24µM
COC(=O)[C@H](Cc1ccccc1)NC(=O)c1cc(COc2c(F)cccc2F)on1	PLK1 PBD block 29.9µM
COc1ccc(NC(=O)CCS(=O)(=O)c2nc(-c3cccs3)cc(C(F)(F)F)n2)cc1	none (no result: PI5P4Ka inh, PLK1 PBD block, USP2a inh, WRN helicase inh)
O=C(Nc1cccc(C(=O)N2CCN(c3ccc(F)cc3)CC2)c1)c1nsc2ccccc12	none (no result: PI5P4Ka inh, PLK1 PBD block, USP2a inh, WRN helicase inh)
Cc1c(Cl)cccc1NC(=O)Nc1nnc(N(C)Cc2ccccc2)s1	none (no result: PI5P4Ka inh, PLK1 PBD block, USP2a inh, WRN helicase inh)
CC(/C=N/NC(=O)c1cc(C2CC2)[nH]n1)=C\c1ccccc1	none
O=C(O)CNS(=O)(=O)c1ccc2c3c(cccc13)C(=O)N2	WRN helicase inh 56.2µM
Cc1c2cnn(CC(=O)NCCc3ccccc3)c(=O)c2c(C)n1Cc1ccccc1	none (no result: PI5P4Ka inh, PLK1 PBD block, USP2a inh, WRN helicase inh)
O=C(NN=Cc1ccc2c(c1)OCO2)NN=Cc1ccc2c(c1)OCO2	none (no result: USP2a inh)
CCCCOc1ccc(C(=O)NCC2(N3CCN(C)CC3)CCCCC2)cc1	none (no result: PI5P4Ka inh, PLK1 PBD block, USP2a inh, WRN helicase inh)
Cc1nc2scc(C)n2c(=O)c1S(=O)(=O)Nc1ccc(N2CCN(S(C)(=O)=O)CC2)cc1	PLK1 PBD block 26.7µM
c1coc(-c2nc(-c3ccco3)c(-c3ccco3)nc2-c2ccco2)c1	PLK1 PBD block 11.9µM, WRN helicase inh 20µM, USP1 inh inconclusive (no result: PI5P4Ka inh)
CC(C)C(Sc1nc(-c2ccccc2)cc(-c2ccccc2)c1C#N)C(=O)O (centres undefined)	PLK1 PBD block 19µM, USP1 inh inconclusive
CCc1ccc(CN(C)C(=O)c2cc(COc3c(F)cccc3F)on2)cc1	PI5P4Ka inh inconclusive, PLK1 PBD block 18.9µM
CCCCCCn1c(=O)[nH]c2nc3cc(N)c(C)cc3nc2c1=O	PI5P4Ka inh inconclusive, PLK1 PBD block 2.99µM, USP2a inh inconclusive, WRN helicase inh inconclusive, USP1 inh inconclusive
CC1=NN(Cc2ccccc2)C(=O)C1C(c1ccccc1)C(C#N)C#N (centres undefined)	PLK1 PBD block 24µM (no result: PI5P4Ka inh)
CCOC(=O)c1c(C)n(C)c2cc([N+](=O)[O-])c(O)c([N+](=O)[O-])c12	PLK1 PBD block 21µM
O=C(O)c1ccc(/C=C2\SC(=S)N(NC(=O)c3ccccc3)C2=O)cc1	none
Cc1ccc(NC2SC(=O)N(Cc3cccc(C(=O)O)c3)C2=O)cc1 (centres undefined)	PLK1 PBD block 21.2µM
COC(=O)c1ccc(Cn2c(SCc3ccccc3)nc3ccncc32)cc1	none (no result: PI5P4Ka inh, PLK1 PBD block, USP2a inh, WRN helicase inh)
Oc1ccc2ccccc2c1CNc1cnc2ccccc2c1	PLK1 PBD block 3.36µM (no result: PI5P4Ka inh)
CCNC(=O)CC1S/C(=N/N=C(\C)c2ccccc2)NC1=O (centres undefined)	PLK1 PBD block 21µM
COCCNC(=O)C(=O)Nc1c2c(nn1-c1ccccc1)CS(=O)(=O)C2	none (no result: PI5P4Ka inh, PLK1 PBD block, USP2a inh, WRN helicase inh)
COC(=O)c1c(NC(=O)CSc2nnc(-c3ccco3)n2C)sc(C)c1C	PLK1 PBD block 29.9µM
Cc1cc(C)c(NC(=O)c2sc3nc(C)cc(C)c3c2N)c(C)c1	none (no result: PI5P4Ka inh, PLK1 PBD block, USP2a inh, WRN helicase inh)
CCCc1cc(C(N)=O)c(NC(=O)c2ccco2)s1	PLK1 PBD block 26.7µM
c1ccc(N2CCN(c3nc4cc5c(cc4s3)OCO5)CC2)cc1	PLK1 PBD block 26.7µM
Cc1nc2scc(C)n2c(=O)c1S(=O)(=O)NCCc1ccccc1	PLK1 PBD block 11.9µM
CCN(Cc1ccccc1)C(=O)CN(c1ccc(OC)cc1)S(=O)(=O)c1c(C)nn(C)c1C	none (no result: PI5P4Ka inh, PLK1 PBD block, USP2a inh, WRN helicase inh)
O=C(O)c1ccc2c(=O)n3c(nc2c1)/C(=C/c1cccc(Cl)c1Cl)CCCC3	PI5P4Ka inh -73
CC1=NN(C(N)=S)C(=O)C1N=Nc1ccc(Cl)cc1 (centres undefined)	PLK1 PBD block 13.4µM
Oc1ccc2ccccc2c1CNc1ccc(Br)cc1	PLK1 PBD block 6.7µM
Cc1cc(C(=O)NCc2ccco2)c2ccccc2n1	none
N#CC1=C2SCN(Cc3ccco3)CN2C(=O)CC1c1ccc(Cl)cc1 (centres undefined)	PI5P4Ka inh inconclusive, PLK1 PBD block 26.7µM
COc1ccc2[nH]c3c(c2c1)CCN1C(=O)C(CC(=O)NCc2ccc(OC)c(OC)c2)C[C@H](C(=O)N2CCOCC2)[C@@]31CCC1CCCC1 (some centres undefined)	PI5P4Ka inh inconclusive, PLK1 PBD block 18.9µM
Cc1ccc(C(=O)C(C(=O)/C=C/c2ccccc2)=C2SCCCS2)cc1	PI5P4Ka inh inconclusive, PLK1 PBD block 3.36µM
O=c1cc(-c2ccc(O)c(O)c2)oc2c(C3O[C@H](CO)[C@@H](O)[C@H](O)[C@H]3O)c(O)cc(O)c12 (some centres undefined)	none
CC(=O)c1ccc(NC(=O)COC(=O)c2ccccc2Nc2ccccc2)cc1	PLK1 PBD block 26.7µM
Cc1ccc(C(=O)Nc2ccc3c(c2)N(C)C(=O)c2ccccc2S3)cc1	none (no result: PI5P4Ka inh, PLK1 PBD block, USP2a inh, WRN helicase inh)
Cc1ccc2cc(/C=N/NC(=O)c3ccccc3O)c(Cl)nc2c1	WRN helicase inh 50.1µM
C/C(N)=C(/C#N)C(=O)CSc1ncnc2ccccc12	PLK1 PBD block 26.7µM
Cc1cc(SCC(=O)Nc2ccc(C(F)(F)F)cc2)nc(=O)[nH]1	none (no result: PI5P4Ka inh, PLK1 PBD block, USP2a inh, WRN helicase inh)
COc1ccccc1N=c1oc2cc(O)ccc2cc1C(N)=O	PI5P4Ka inh -70.7, WRN helicase inh inconclusive
CCSc1oc(-c2cccs2)nc1S(=O)(=O)c1ccc(Br)cc1	none (no result: PI5P4Ka inh, PLK1 PBD block, USP2a inh, WRN helicase inh)
c1c2c(cc3sc(N4CCCCC4)nc13)OCO2	PLK1 PBD block inconclusive
COc1ccc(CCNC(=O)CSc2ccccc2)cc1OC	none
O=C(COc1ccc([N+](=O)[O-])cc1)NNC(=S)NC(=O)c1ccc(Br)cc1	PI5P4Ka inh inconclusive, PLK1 PBD block 13µM
O=C(NCc1ccccc1Br)C1CCCN(C(=O)N2CCOc3ccccc32)C1 (centres undefined)	none (no result: PI5P4Ka inh, PLK1 PBD block, USP2a inh, WRN helicase inh)
CCOC(=O)c1sc(NC(=O)CSc2nnc(-c3ccco3)n2CC)c(C(=O)OCC)c1C	none (no result: PI5P4Ka inh)
CCn1c(SCc2ccc(C#N)cc2)nnc1-c1cccc(Cl)c1	none (no result: PI5P4Ka inh)
CCCC(C)NC(=O)COC(=O)c1cccc(NS(C)(=O)=O)c1 (centres undefined)	PLK1 PBD block 30µM
C/C=C\C=C\C(=O)N1CC2(CC(c3cccc(NC(=O)CC(c4ccccc4)c4ccccc4)c3)=NO2)C[C@H]1C(N)=O (some centres undefined)	PI5P4Ka inh -71.0, PLK1 PBD block 33.6µM
O=C(O)CNC(=O)CC1S/C(=N/N=C/c2ccccc2O)NC1=O (centres undefined)	PLK1 PBD block 24µM
